Results published in PubChem BioAssay.
The source made the active and inactive calls.

Experiments:
Albumin (Bos taurus) = Albumin (Bos taurus) (UniProt P02769); test: bovine serum albumin binders on microarray, profiling panel, artefact control for SMM control protein annotation, biochemical, small-molecule microarray, Alexa647 label, 635/667 nm fluorescence (AID 1118); conditions: BSA-A647 binding, fluorescence 635 nm, higher = more signal;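 note: score merges 667 nm emission intensity and signal-to-noise per printed compound spot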
Albumin (Bos taurus), sequence (P02769 whole entry, looked up): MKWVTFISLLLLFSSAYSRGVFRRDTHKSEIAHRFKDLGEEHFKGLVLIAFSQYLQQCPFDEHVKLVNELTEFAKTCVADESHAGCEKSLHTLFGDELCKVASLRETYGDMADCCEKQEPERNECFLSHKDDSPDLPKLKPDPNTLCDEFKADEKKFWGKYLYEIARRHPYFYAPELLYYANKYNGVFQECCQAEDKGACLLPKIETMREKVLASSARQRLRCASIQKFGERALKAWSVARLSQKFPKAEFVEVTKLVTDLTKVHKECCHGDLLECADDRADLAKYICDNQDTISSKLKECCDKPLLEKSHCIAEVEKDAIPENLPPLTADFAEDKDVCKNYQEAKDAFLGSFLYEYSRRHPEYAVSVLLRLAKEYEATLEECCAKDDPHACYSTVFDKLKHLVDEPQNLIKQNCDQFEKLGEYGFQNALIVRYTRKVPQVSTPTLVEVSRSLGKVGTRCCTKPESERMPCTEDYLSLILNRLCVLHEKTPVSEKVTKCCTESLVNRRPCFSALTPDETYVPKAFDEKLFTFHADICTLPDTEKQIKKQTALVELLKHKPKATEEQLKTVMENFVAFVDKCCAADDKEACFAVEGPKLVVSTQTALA

[1] = small-molecule microarray binders of probe aXIP, primary screen, biochemical, NeuroSMM set, 635/667 nm fluorescence (AID 1119); conditions: higher = more signal, called active from +8 up or from −8 down;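 note: probe is the protein aXip251-270 applied at 1 µg/mL to compound-printed slides; binding of probe to printed compounds measured as 667 nm fluorescence plus signal to noise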
[2] = small-molecule binders of probe aNOTCH3, primary screen, biochemical, small-molecule microarray, 635/667 nm fluorescence (AID 1120); conditions: higher = more signal;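 note: probe is a biotin-tagged antibody raised against NOTCH3 rather than NOTCH3 protein; score merges spot fluorescence near 667 nm with spot signal to noise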
[3] = small-molecule binders of probe aNOTCH2, primary screen, biochemical, small-molecule microarray, 635/667 nm fluorescence (AID 1121); conditions: higher = more signal;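 note: score merges feature fluorescence read at 667 nm with its signal to noise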
[4] = target: Carbonic anhydrase 2 (Homo sapiens) (UniProt P00918); test: CAII small-molecule binders, profiling panel, biochemical, small-molecule microarray, Alexa647-labelled CAII (AID 1122); conditions: CAII-A647 binding fluorescence, higher = more signal
[5] = COS7 lysate on small-molecule microarray, probe aHis, 635 nm (AID 1123); conditions: COS7 cell lysate, fluorescence, higher = more signal;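 note: z-score combines 667nm fluorescence intensity with signal-to-noise per printed compound spot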
[6] = compound binding in COS7 lysate, probe aLAP1, primary screen, cell lysate, small-molecule microarray (AID 1124); conditions: probe aLAP1, fluorescence, higher = more signal;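 note: lysate comes from COS7 cells expressing LAP1 and is applied at 0.3 µg/mL; score merges spot fluorescence near 667 nm with signal-to-noise over triplicate slides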
Sam68 (KHDRBS1) = test: Sam68 small-molecule binders, primary screen, biochemical, small-molecule microarray, 635 nm fluorescence (AID 1125); conditions: small-molecule microarray binding, higher = more signal;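 note: score merges 667 nm channel intensity with signal to noise over triplicate slides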
[7] = system: Chordin-like protein 2 (CHRDL2); test: CHRDL2 small-molecule binders, primary screen, biochemical, small-molecule microarray, 635 nm fluorescence (AID 1126); conditions: small-molecule microarray binding, fluorescence 635 nm; higher = more signal;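 note: printed compound slides probed with Chrdl2 protein at 4 µg/mL for 1 h at 4 C; score merges 667 nm emission intensity with signal to noise over three replicate slides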
[8] = target: Concanavalin-A (Canavalia ensiformis) (UniProt P02866); test: ConA small-molecule binders, primary screen, artefact control for SMM control protein annotation, biochemical, small-molecule microarray, Alexa647 label, 635 nm (AID 1127); conditions: ConA-A647 binding fluorescence, higher = more signal;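 note: z combines 667 nm emission intensity with signal-to-noise across three replicate slides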
Concanavalin-A (Canavalia ensiformis), sequence (P02866 whole entry, looked up): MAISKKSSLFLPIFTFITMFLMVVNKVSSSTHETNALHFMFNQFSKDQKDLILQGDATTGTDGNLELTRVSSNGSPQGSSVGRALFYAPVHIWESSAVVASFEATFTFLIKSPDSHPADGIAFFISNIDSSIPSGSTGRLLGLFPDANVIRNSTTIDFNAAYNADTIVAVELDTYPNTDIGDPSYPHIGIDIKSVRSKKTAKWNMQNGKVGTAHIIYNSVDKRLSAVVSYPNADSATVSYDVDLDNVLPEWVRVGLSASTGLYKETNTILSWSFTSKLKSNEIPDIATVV

| Structure (SMILES) | composite z-score (Albumin (Bos taurus)) | composite Z-score [1] | composite z-score [2] | composite z-score [3] | composite z-score [4] | composite z-score [5] | composite z-score [6] | composite z-score (Sam68 (KHDRBS1)) | composite z-score [7] | composite z-score [8] |
| --- | --- | --- | --- | --- | --- | --- | --- | --- | --- | --- |
| COc1ccc(COC2OC[C@]3(C)[C@H]4C5=C(CN3C(=O)OC(C)(C)C)[C@H](C)C(CO)C(CO)C5CC[C@@H]24)cc1 (stereo not given in full) | 0.73 | 0.086 (inactive) | 0.339 | 0.191 | 0.513 | 0.814 | 0.846 | 0.567 | -0.888 | 0.927 |
| CN1C(=O)C2C=CC(C(O)Cc3ccccc3)N(Nc3ccccc3)C2C1=O (stereo not given) | 0.554 | -0.193 (inactive) | -0.0311 | -0.0196 | 0.589 | 3.06 | -0.333 | -0.0158 | -0.513 | 0.672 |
| COCCCNC(=O)[C@@]1(Cc2ccccc2)N=C(c2ccc(OCCCO)cc2)O[C@H]1c1ccccc1 | 0.893 | 1.14 (inactive) | 0.374 | 0.308 | 0.79 | 2.9 | -0.0127 | 1.29 | -1.1 | 1.12 |
| COCCOC(=O)N1C(=O)[C@@]2(c3cc(C#CCCO)ccc31)[C@H](C(=O)Nc1nc3ccccc3s1)[C@H]1C(=O)O[C@H](c3ccccc3)[C@H](c3ccccc3)N1[C@@H]2c1ccc(OCCO)cc1 | 0.72 | -1.03 (inactive) | 0.286 | -0.0028 | 0.295 | 0.793 | 0.225 | 1.28 | 0.387 | 1.07 |
| COCC(=C=CC[C@@H](O)c1ccccc1OCCO)C[C@@H](O)c1cc(Cl)cc(Cl)c1O | 0.641 | 0.103 (inactive) | 0.129 | -0.14 | 0.38 | 1.24 | 0.822 | 1.3 | 0.476 | 1.08 |
| C=C(COC)/C(=C/C[C@H](OC(=O)c1ccncc1)c1ccc(OCCO)cc1)c1cnc2ccccc2c1 | 0.808 | 0.914 (inactive) | 0.227 | -0.0389 | 0.86 | 1.46 | 0.334 | 1.29 | 1.26 | 1.17 |
| O=C1O[C@@H](c2ccccc2)[C@@H](c2ccccc2)N2[C@@H](c3ccccc3OCCO)[C@]3(C(=O)Nc4ccc(C#CC5=CCCCC5)cc43)[C@@H](C(=O)Nc3nc4ccccc4s3)[C@H]12 | 0.778 | 0.243 (inactive) | 0.0715 | -0.0583 | 0.272 | 1.39 | 0.399 | 1.3 | 0.309 | 1.06 |
| COC(=O)[C@@]1(Cc2ccc(F)cc2)[C@H]2c3cc(C(=O)N(C)C)n(Cc4nc5ccccc5[nH]4)c3C[C@H]2CN1C(=O)c1ccccc1 | 1.05 | 0.0895 (inactive) | 0.392 | 0.0274 | 0.824 | 3.03 | 0.35 | 0.651 | -0.41 | 0.683 |
| CC(C)N1C(=O)[C@@]2(Cc3ccccc31)c1ccccc1C(=O)N(C1CCCCC1)[C@H]2c1ccc(CO)cc1 | -0.352 | -0.0662 (inactive) | 0.0196 | -0.174 | 0.156 | 1.59 | 0.779 | 0.819 | 0.78 | 0.842 |
| C=CCNC(=O)[C@H]1[C@@H]2C(=O)O[C@@H](c3ccccc3)[C@@H](c3ccccc3)N2[C@@H](c2ccc(OCCO)cc2)[C@]12C(=O)N(C(=O)OCCOC)c1ccccc12 | 0.262 | 0.108 (inactive) | 0.199 | -0.0964 | 0.381 | 1.99 | 0.503 | 1.3 | 0.176 | 1.14 |
| O=C1C2C=CC(C(O)C(c3ccccc3)c3ccccc3)N(n3cnnc3)C2C(=O)N1Cc1ccccc1 (stereo not given) | 0.057 | 0.0479 (inactive) | 0.116 | -0.0294 | 0.635 | 2.61 | 0.599 | 1.3 | 0.121 | 1.07 |
| O=C1O[C@H](c2ccccc2)[C@H](c2ccccc2)N2[C@H]1[C@@H](C(=O)N1CCN(c3ncccn3)CC1)[C@]1(C(=O)Nc3ccc(C#CC4=CCCCC4)cc31)[C@H]2c1ccc(O)cc1 | 0.444 | -0.239 (inactive) | 0.0533 | -0.0282 | 0.413 | 1.81 | 0.853 | 1.3 | -0.0356 | 0.893 |
| CC(=O)NCCCC[C@@H]1NC(=O)[C@@H]2C[C@H](C(=O)NCCCCN(C)C)[C@H](c3cccc(OCCO)c3)N2C1=O | -0.374 | 0.714 (inactive) | -0.186 | -0.112 | 0.57 | 0.944 | 0.511 | 0.259 | 0.462 | 0.664 |
| COC(=O)[C@@]1(Cc2ccc(OC)cc2)[C@H]2c3cc(C(=O)N4CCCC4)n(Cc4ccccc4)c3C[C@H]2CN1C(=O)c1ccccc1 | 1.05 | 0.401 (inactive) | 1.75 | 1.06 | 0.791 | 3.09 | 0.399 | 0.846 | -0.401 | 1.08 |
| C#CCN(Cc1ccccc1Br)C(/C=C/c1ccccc1)CO (stereo not given) | -0.406 | -0.177 (inactive) | -0.212 | -0.18 | -0.22 | -0.163 | -0.146 | -0.271 | 0.188 | -1.25 |
